# Measurements reported in PubChem BioAssay.
# A number with no mark means an inactive call.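 The calls were made as follows, unless noted: active = cell viability at or below a set limit in both duplicate runs, the limit being the all-compound median minus 4 SD (cut at about 23% in these data, passing the limit was not always enough); inconclusive = no clear call, values can overlap the other calls; inactive = the rest.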 Results filed as inconclusive are left out.
# Assay: doxorubicin toxicity protection in MRP-1 cells – H69AR cells, CellTiter-Glo, duplicate, MRP-1 activator project, pilot screen (AID 807;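 active = viability increase at or above a cutoff of the median across tested compounds plus 3 SD, cut at about 8.5% in these data, passing the limit was not always enough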;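 also: compound pretreatment 18-22 h then 72 h combined with doxorubicin; 0% = doxorubicin alone and 100% = vehicle without doxorubicin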)
# Settings: H69AR viability with doxorubicin, CellTiter-Glo luminescence; at 10 µM; active compounds read high
row,Structure (SMILES),viability increase
1,O=C1C(O)CC2c3ccccc3CC3(CCCC3)N12 (stereo not given),-0.65%
2,Cc1ccc(OCC(=O)n2nc(C)cc2C)c(Br)c1,-2.35%
3,Cc1c(C(=O)N2CCN(CCc3ccccc3)CC2)oc2ccccc12,-1.75%
4,c1ccc2cc3[nH]c(CN4CCCCC4)nc3cc2c1,-2.94%
5,Cc1ccc(-n2nc(C)c3c(C)c(CCC(=O)NCc4ccco4)c(C)nc32)cc1,-3.52%
6,Cn1c(=O)c2c(nc(CN3CCOCC3)n2CCCO)n(C)c1=O,-0.74%
7,CCCCNC(=O)c1ccc2nc(-c3ccco3)c(-c3ccco3)nc2c1,-1.69%
8,Cc1ccnc(N2C(=O)c3ccccc3C2Nc2ccccc2Cl)c1 (stereo not given),2.73%
9,CN(CCNC(=O)Cn1c(=O)sc2ccccc21)Cc1ccccc1,-5.12%
10,CCOC(=O)c1c(C)oc2cc(Br)c(OC(C)C(=O)OCC)cc12 (stereo not given),-0.93%
11,Oc1c(C(c2cccc(F)c2)N2CCN(Cc3ccccc3)CC2)sc2ncnn12 (stereo not given),-0.83%
12,O=C(C1CC(=O)N(C2CCCC2)C1)N1CCN(c2ccc(F)cc2)CC1 (stereo not given),0.11%
13,CCCCCSc1nc2c(c(=O)[nH]c(=O)n2C)n1C(C)C,1.12%
14,O=C(C(Cc1ccccc1)n1cccc1)N1CCc2ccccc21 (stereo not given),-3.05%
15,CCOC(=O)C1=C(O)/C(=C/N(C)C)N=C1C,-0.31%
16,Cc1cc(C(=O)NC2CCCC2)on1,0.32%
17,Cc1onc(-c2ccccc2Cl)c1C(=O)NCc1ccc2c(c1)cc(C)n2C,-3.02%
18,CCN(CCCNC(=O)Cn1cc2c(n1)CCCC2)c1cccc(C)c1,-3.77%
19,COc1ccc(C2NC(=O)c3n[nH]c(C)c32)c(OC)c1 (stereo not given),-0.95%
20,S=c1nc(-c2ccccc2)n(CCCn2ccnc2)c2c1CCCC2,0.85%

row,Structure (SMILES),viability increase
1,CC1CCN(CC(C)OC(=O)c2ccc3c(c2)OCCO3)CC1 (stereo not given),-0.68%
2,CCN1CCCC(NC(=O)c2scc3c2CCCC3)C1 (stereo not given),-2.12%
3,Cc1ccc(CNC(=O)CCS(=O)(=O)c2cccc3nsnc23)cc1,-1.57%
4,COC(=O)C1(C)NC(=O)c2ccccc2N1 (stereo not given),-0.86%
5,COC(=O)c1ccccc1NS(=O)(=O)c1cn(C)c(=O)n(C)c1=O,-1.59%
6,CCOC(=O)c1ccc(NC(=O)CCC(=O)OC)cc1,-1.2%
7,COCCNS(=O)(=O)c1cccc2cccnc12,-1.69%
8,CCOC(=O)N1CCC(NC(=O)C2CCCCN2S(=O)(=O)c2ccc(F)cc2)CC1 (stereo not given),-3.71%
9,COc1cc(NC(=O)C2CCCC2)c(OC)cc1Cl,-3.09%
10,CC(=O)NC(CCS(C)(=O)=O)C(=O)Nc1cc(Cl)ccc1Cl (stereo not given),0.37%
11,COc1cc(NC(=O)Cn2ncc3c2-c2ccccc2OC3)cc(OC)c1OC,-3.04%
12,COc1ccccc1-c1nnc(NC(=O)C(C)SC2=NCCS2)s1 (stereo not given),-4.43%
13,C=CCn1c(=NC(=O)C2CC2)sc2cc(NC(C)=O)ccc21,-4.77%
14,Cc1nc(N2CCN(C)CC2)c2sc(=S)n(-c3ccccc3)c2n1,-4.61%
15,CC(=O)Nc1sc(N)nc1-c1ccccc1,0.94%
16,CCCc1cc(C(=O)Nc2sc3c(c2C(=O)OCC)CCCC3)no1,1.82%
17,CCCCN(C)CCNC(=O)Cn1c(=O)sc2ccccc21,-2.43%
18,COc1cccc(C(=O)NCC(c2cccnc2)N2CCN(c3ccccc3OC)CC2)c1 (stereo not given),-2.58%
19,COc1ccc(CSc2nnnn2Cc2ccccc2)cc1OC,-0.65%
20,COc1ccc(NC(=O)Nc2cccc(OC)c2)cc1,-0.65%

# Assay: viability of HCT116 without oncogenic beta-catenin – human colon tumor cells, pilot screen (AID 823);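 also: 0% = wells killed by 20 µM Hyamine and 100% = untreated DMSO cell wells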
# Settings: HCT116 beta-catenin knockout viability, CellTiter-Glo, 60 h; at 10 µM; active compounds read low
row,Structure (SMILES),viability
1,O=C1C(O)CC2c3ccccc3CC3(CCCC3)N12 (stereo not given),99.4%
2,Cc1ccc(OCC(=O)n2nc(C)cc2C)c(Br)c1,93.9%
3,Cc1c(C(=O)N2CCN(CCc3ccccc3)CC2)oc2ccccc12,100%
4,c1ccc2cc3[nH]c(CN4CCCCC4)nc3cc2c1,95.9%
5,Cc1ccc(-n2nc(C)c3c(C)c(CCC(=O)NCc4ccco4)c(C)nc32)cc1,84.7%
6,Cn1c(=O)c2c(nc(CN3CCOCC3)n2CCCO)n(C)c1=O,102%
7,CCCCNC(=O)c1ccc2nc(-c3ccco3)c(-c3ccco3)nc2c1,104%
8,Cc1ccnc(N2C(=O)c3ccccc3C2Nc2ccccc2Cl)c1 (stereo not given),84.9%
9,CN(CCNC(=O)Cn1c(=O)sc2ccccc21)Cc1ccccc1,77.7%
10,CCOC(=O)c1c(C)oc2cc(Br)c(OC(C)C(=O)OCC)cc12 (stereo not given),85.4%
11,Oc1c(C(c2cccc(F)c2)N2CCN(Cc3ccccc3)CC2)sc2ncnn12 (stereo not given),87.7%
12,O=C(C1CC(=O)N(C2CCCC2)C1)N1CCN(c2ccc(F)cc2)CC1 (stereo not given),94.3%
13,CCCCCSc1nc2c(c(=O)[nH]c(=O)n2C)n1C(C)C,89.5%
14,O=C(C(Cc1ccccc1)n1cccc1)N1CCc2ccccc21 (stereo not given),81.2%
15,CCOC(=O)C1=C(O)/C(=C/N(C)C)N=C1C,103%
16,Cc1cc(C(=O)NC2CCCC2)on1,107%
17,Cc1onc(-c2ccccc2Cl)c1C(=O)NCc1ccc2c(c1)cc(C)n2C,95.5%
18,CCN(CCCNC(=O)Cn1cc2c(n1)CCCC2)c1cccc(C)c1,86%
19,COc1ccc(C2NC(=O)c3n[nH]c(C)c32)c(OC)c1 (stereo not given),102%
20,S=c1nc(-c2ccccc2)n(CCCn2ccnc2)c2c1CCCC2,102%

row,Structure (SMILES),viability
1,CC1CCN(CC(C)OC(=O)c2ccc3c(c2)OCCO3)CC1 (stereo not given),112%
2,CCN1CCCC(NC(=O)c2scc3c2CCCC3)C1 (stereo not given),96.5%
3,Cc1ccc(CNC(=O)CCS(=O)(=O)c2cccc3nsnc23)cc1,103%
4,COC(=O)C1(C)NC(=O)c2ccccc2N1 (stereo not given),102%
5,COC(=O)c1ccccc1NS(=O)(=O)c1cn(C)c(=O)n(C)c1=O,101%
6,CCOC(=O)c1ccc(NC(=O)CCC(=O)OC)cc1,96.8%
7,COCCNS(=O)(=O)c1cccc2cccnc12,97.8%
8,CCOC(=O)N1CCC(NC(=O)C2CCCCN2S(=O)(=O)c2ccc(F)cc2)CC1 (stereo not given),94%
9,COc1cc(NC(=O)C2CCCC2)c(OC)cc1Cl,81.9%
10,CC(=O)NC(CCS(C)(=O)=O)C(=O)Nc1cc(Cl)ccc1Cl (stereo not given),105%
11,COc1cc(NC(=O)Cn2ncc3c2-c2ccccc2OC3)cc(OC)c1OC,86.6%
12,COc1ccccc1-c1nnc(NC(=O)C(C)SC2=NCCS2)s1 (stereo not given),83.4%
13,C=CCn1c(=NC(=O)C2CC2)sc2cc(NC(C)=O)ccc21,95.7%
14,Cc1nc(N2CCN(C)CC2)c2sc(=S)n(-c3ccccc3)c2n1,93.4%
15,CC(=O)Nc1sc(N)nc1-c1ccccc1,88.7%
16,CCCc1cc(C(=O)Nc2sc3c(c2C(=O)OCC)CCCC3)no1,104%
17,CCCCN(C)CCNC(=O)Cn1c(=O)sc2ccccc21,99%
18,COc1cccc(C(=O)NCC(c2cccnc2)N2CCN(c3ccccc3OC)CC2)c1 (stereo not given),84.3%
19,COc1ccc(CSc2nnnn2Cc2ccccc2)cc1OC,87.3%
20,COc1ccc(NC(=O)Nc2cccc(OC)c2)cc1,95.3%
